Laboratory results as given in PubChem BioAssay (NCI).
“And” between values parts separate entries of the source, which are not always exact repeats. Equal values may be shown once. The panel holds about 79,000 compounds, 15% with a hit somewhere; the sample as a whole holds those more often. Unmarked numbers belong to inactive results. The source made the active and inactive calls. No stated cut-off is given here; in the data, active means growth inhibition above about 70%; inactive means the rest.

How the values were obtained:
[1] = NCI Yeast Anticancer Drug Screen. Data for the mec2-1 strain (AID 157); conditions: S. cerevisiae mec2-1 strain, stronger effect = higher value
In short: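 Using mec2-1 yeast: add compound, measure growth, express inhibition versus vehicle-treated cultures.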

[2] = NCI Yeast Anticancer Drug Screen. Data for the sgs1 mgt1 strain (AID 161);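 further: 0% = growth of cultures given vehicle only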; conditions: S. cerevisiae sgs1 mgt1 strain, stronger effect = higher value
In short: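 This yeast growth screen uses a strain with defined DNA-repair lesions; compound-treated growth is compared with vehicle-treated growth.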

[3] = NCI Yeast Anticancer Drug Screen. Data for the cln2 rad14 strain (AID 165);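 further: 0% = growth equal to vehicle treated cultures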; conditions: S. cerevisiae cln2 rad14 strain, stronger effect = higher value
In short: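 Yeast strain cln2 rad14, bearing defects in cell cycle control and DNA repair, serves as the test system; values reflect growth inhibition compared with vehicle.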

[4] = NCI Yeast Anticancer Drug Screen. Data for the bub3 strain (AID 167); conditions: S. cerevisiae bub3 mutant strain, stronger effect = higher value
In short: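 Whole-cell yeast assay. The mutant strain was incubated with compounds, and growth inhibition was determined by comparison with vehicle-treated cells.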

[5] = NCI Yeast Anticancer Drug Screen. Data for the mlh1 rad18 strain (AID 175); conditions: S. cerevisiae mlh1 rad18 strain growth inhibition, stronger effect = higher value
In short: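 Steps: expose repair-defective yeast to compound; measure growth; express inhibition against vehicle-treated controls.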

[6] = NCI Yeast Anticancer Drug Screen. Data for the rad50 strain (AID 155);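 further: 0% = growth of vehicle-only cultures of the same strain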; conditions: S. cerevisiae rad50 strain growth inhibition, stronger effect = higher value
In short: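 Growth of the mutant yeast was measured after compound exposure and referenced to vehicle-treated cultures.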

[7] = at 5.0 µM (retest, dose inferred, filed as 0.5)
[8] = at 50.0 µM (retest, dose inferred, filed as 5.0)

| Structure (SMILES) | growth inhibition [1, 7] | growth inhibition [1, 8] | growth inhibition ([1]; at 50.0 µM) | growth inhibition [2, 7] | growth inhibition [2, 8] | growth inhibition ([2]; at 50.0 µM) | growth inhibition [3, 7] | growth inhibition [3, 8] | growth inhibition ([3]; at 50.0 µM) | growth inhibition [4, 7] | growth inhibition [4, 8] | growth inhibition ([4]; at 50.0 µM) | growth inhibition [5, 7] | growth inhibition [5, 8] | growth inhibition ([5]; at 50.0 µM) | growth inhibition [6, 7] | growth inhibition [6, 8] | growth inhibition ([6]; at 50.0 µM) |
| --- | --- | --- | --- | --- | --- | --- | --- | --- | --- | --- | --- | --- | --- | --- | --- | --- | --- | --- |
| CCOC(=O)/C(=C\c1ccc(Cl)cc1)C(C)=O | 49% | 99% (active) | 94.5% (active) | 33% | 98% (active) | 93.3% (active) | 29% | 98% (active) | 92% (active) | 79% (active) | 99% (active) | 92.2% (active) | 79% (active) | 98% (active) | 91.5% (active) | – | – | – |
| [C](#[C][Sn]([c]1ccccc1)([c]1ccccc1)[c]1ccccc1)[Sn]([c]1ccccc1)([c]1ccccc1)[c]1ccccc1 | 99% (active) | 97% (active) | 98.3% (active) | – | – | – | 98% (active) | 95% (active) | 98.4% (active) | 98% (active) | 96% (active) | 98.8% (active) | 98% (active) | 97% (active) | 96.9% (active) | 98% (active) | 95% (active) | 97.5% (active) |
| CC(C)N=Cc1cc(I)cc(I)c1O.CC(C)N=Cc1cc(I)cc(I)c1O.[Co] | 99% (active) | 99% (active) | 97.6% (active) | – | – | – | 98% (active) | 98% (active) | 96.1% (active) | 98% (active) | 99% (active) | 96.5% (active) | 99% (active) | 99% (active) | 97% (active) | 99% (active) | 99% (active) | 96.8% (active) |
| CC(=O)OCC(OC(C)=O)C(OC(C)=O)C(OC(C)=O)C(COC(C)=O)OC(C)=O (stereo unspecified) | – | – | 9.3% and -7.9% and -11.8% | – | – | 3.45% and 10.6% and -10.8% | – | – | -30.3% and -21.9% and -0.1% | – | – | 0.95% and -9.35% and 14.6% | – | – | -24.4% and 7.9% and 2.5% | – | – | -27.2% and -22.9% and -9.4% |
| CCOC(=O)C1SC(=S)N(C)C1=O (stereo unspecified) | -2% | 99% (active) | 99.5% (active) | – | – | – | -7% | 99% (active) | 99.1% (active) | -3% | 98% (active) | 99.4% (active) | 19% | 98% (active) | 99.4% (active) | 3% | 99% (active) | 99.2% (active) |
| COC(=O)C1=C(NC(=O)Nc2ccc(Cl)cc2)OC(C)(C)C1c1ccc(Cl)cc1 (stereo unspecified) | 94% (active) | 94% (active) | 98% (active) | 85% (active) | 92% (active) | 97.1% (active) | 80% (active) | 87% (active) | 94.8% (active) | 89% (active) | 89% (active) | 95.4% (active) | 85% (active) | 89% (active) | 96.8% (active) | – | – | – |
